# Test results: PubChem BioAssay
# Active and inactive are the calls of the source. Unless noted, the rule behind the calls is not given here.
# Key:
# [1] = system: XIP peptide (Xip251-270) binding; experiment: XIP fragment 251-270 binding compounds – biochemical, small-molecule microarray, fluorescence 635/667 nm, 0.1 µg/mL protein, primary screen (AID 1182); conditions: fluorescent protein binding, 635 nm, higher = more signal, called active from +8 up or from −8 down
# XIP peptide (Xip251-270) = experiment: compounds binding XIP fragment 251-270 – biochemical, small-molecule microarray, fluorescence 635/667 nm, 0.5 µg/mL protein, primary screen (AID 1183); conditions: fluorescence 635 nm, higher = more signal
# [2] = blood-stage malaria parasite viability loss – strain 3D7, DAPI fluorescence, 100 nL, primary screen (AID 1184);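 note: parasites grown inside human red blood cells in medium with human serum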; conditions: P. falciparum 3D7 growth, 3 d, higher = more signal
# [3] = target: Homeobox protein Hox-A13 (Mus musculus) (UniProt Q62424); experiment: disruptors of Hoxa13 oligonucleotide interaction – biochemical, fluorescence polarization, labeled oligonucleotide, primary screen (AID 1185); conditions: Hoxa13:DNA binding, 15 min, higher = more signal, called active from +8 up or from −8 down
# Sequence of Homeobox protein Hox-A13 (Mus musculus) (Q62424 whole entry, looked up): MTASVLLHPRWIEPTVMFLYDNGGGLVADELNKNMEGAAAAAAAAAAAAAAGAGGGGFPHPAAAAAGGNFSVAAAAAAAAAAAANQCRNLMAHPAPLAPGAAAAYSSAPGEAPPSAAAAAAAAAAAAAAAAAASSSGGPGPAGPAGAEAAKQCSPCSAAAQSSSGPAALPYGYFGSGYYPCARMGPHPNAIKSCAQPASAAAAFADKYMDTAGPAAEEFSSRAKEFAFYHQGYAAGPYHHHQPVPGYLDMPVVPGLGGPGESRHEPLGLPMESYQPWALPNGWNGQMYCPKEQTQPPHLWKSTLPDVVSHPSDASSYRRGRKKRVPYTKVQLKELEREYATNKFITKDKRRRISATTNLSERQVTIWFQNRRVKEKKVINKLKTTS
# [4] = blockers of DNA damage checkpoint Chk1 activation – imaging, HeLa, hydroxyurea, phospho-Chk1 antibody, percent positive cells, primary screen (AID 1186); conditions: hydroxyurea-induced phospho-Chk1 immunofluorescence imaging, higher = more signal
# [5] = blockers of DNA damage checkpoint Chk1 activation – imaging, HeLa, hydroxyurea, phospho-Chk1 nuclear intensity, primary screen (AID 1187); conditions: hydroxyurea-induced phospho-Chk1 immunofluorescence imaging, higher = more signal
Structure (SMILES),composite z-score [1],composite z-score (XIP peptide (Xip251-270)),z-score [2],z-score [3],z-score [4],z-score [5]
O=[N+]([O-])c1ccc(C[n+]2ccc3ccc(O)cc3c2)o1,1.14 (inactive),0.676,0.87,-5.47 (inactive),-0.0465 (inactive),-0.0404 (inactive)
COC(=O)[C@H]1[C@@H]2COc3ccccc3[C@H]2N[C@H]1C(=O)OC,0.22 (inactive),0.522,0.535,-0.726 (inactive),-0.953 (inactive),-0.134 (inactive)
COC(=O)[C@@]1(Cc2ccccc2CN=[N+]=[N-])N=C(c2ccc(OCCCO)cc2)O[C@H]1c1ccccc1N=[N+]=[N-],0.413 (inactive),0.653,-1.94,0.683 (inactive),0.0586 (inactive),0.0586 (inactive)
Cc1ccc(N2C(=O)c3ccccc3[C@](C)(C(=O)O)[C@@H]2c2ccc(CO)cc2)nc1,-0.235 (inactive),-1.16,-0.63,-0.0226 (inactive),0.153 (inactive),0.522 (inactive)
COc1cc2c(cc1OC)CN(C(=O)[C@H]1[C@@H]3C(=O)O[C@@H](c4ccccc4)[C@@H](c4ccccc4)N3[C@@H](c3ccccc3OCCO)[C@]13C(=O)Nc1ccc(C#CC4(O)CCCCCC4)cc13)CC2,1.62 (inactive),0.837,-2.14,1.74 (inactive),-0.0766 (inactive),0.196 (inactive)
C=CC[C@]1(C(=O)NCC(O)CO)N=C(c2ccc(OCCCO)cc2)O[C@H]1c1ccccc1 (some centres not stated),0.654 (inactive),0.124,-0.851,-5.04 (inactive),-0.147 (inactive),-0.0911 (inactive)
COC(=O)[C@@]1(Cc2ccccc2N=[N+]=[N-])N=C(c2ccc(OCCCO)cc2)O[C@H]1c1ccccc1CN=[N+]=[N-],0.367 (inactive),0.82,-2.29,1.05 (inactive),-0.352 (inactive),-0.735 (inactive)
O=C(CS)NCCCCCNC(=O)[C@H]1C[C@H]2C(=O)N3CCC[C@H]3C(=O)N2[C@H]1c1ccc(O)cc1,0.215 (inactive),-1.02,-0.0463,-3.01 (inactive),0.23 (inactive),0.426 (inactive)
C[N+](C)(C)CCCC[C@@H]1NC(=O)[C@H]2C[C@@H](C(=O)NCc3ccc(F)cc3)[C@@H](c3cccc(OCCO)c3)N2C1=O,1.61 (inactive),0.675,0.13,-1.22 (inactive),0.06 (inactive),0.274 (inactive)
CC(C)NC(=O)[C@@]1(Cc2ccccc2I)c2ccccc2C(=O)N(C2CCCCC2)[C@H]1c1ccc(CO)cc1,1.02 (inactive),0.84,-1.89,-4.58 (inactive),0.551 (inactive),0.615 (inactive)
C=CCC(OC(C)=O)[C@@H]1[C@@H](N(Cc2cccc3ccccc23)C(=O)Cc2ccc(F)cc2)c2cc(OCCCO)ccc2N1C(=O)Cc1ccc2ccccc2c1 (some centres not stated),-0.741 (inactive),0.57,-1.17,-0.474 (inactive),-0.579 (inactive),-0.516 (inactive)
C=CC[C@@]1(C(=O)NCC(O)CO)N=C(c2ccc(OCCCO)cc2)O[C@@H]1c1ccccc1CN=[N+]=[N-] (some centres not stated),0.336 (inactive),-0.105,-2.34,-2.67 (inactive),-0.691 (inactive),-0.873 (inactive)
CCCC[C@H]1OB(O)C[C@H]2C1=C(COC)C[C@H]1C(=O)N(Cc3ccccc3)C(=O)[C@H]12,0.2 (inactive),0.0845,-0.386,-6.5 (inactive),-0.669 (inactive),-0.331 (inactive)
[N-]=[N+]=NCc1ccccc1C[C@@]1(C(=O)O)N=C(c2ccc(OCCCO)cc2)O[C@@H]1c1ccccc1N=[N+]=[N-],-0.321 (inactive),0.908,-2.15,-4.16 (inactive),-1.08 (inactive),-0.884 (inactive)
C=CCOC(=O)[C@@H]1[C@H]2C(=O)O[C@H](c3ccccc3)[C@H](c3ccccc3)N2[C@H](c2ccc(OCCOC(=O)[C@H]3C[C@H]4C(=O)N5CCC[C@H]5C(=O)N4[C@H]3c3ccc(O)cc3)cc2)[C@@]12C(=O)Nc1ccccc12,1.22 (inactive),0.804,-2.01,1.59 (inactive),0.458 (inactive),0.895 (inactive)
C=C(CCCC)C(=O)CC[C@@H](OC(C)=O)c1ccccc1OCCO,0.144 (inactive),-1.02,-1.77,-4.53 (inactive),-0.21 (inactive),-0.223 (inactive)
C=C(CCCC)/C(=C/C[C@@H](OC(=O)c1ccncc1)c1cccc(OCCO)c1)c1cc(C(=O)OC)ccc1OC,1.33 (inactive),0.74,-3.09,-3.11 (inactive),0.0994 (inactive),0.74 (inactive)
C=CCC(OC(C)=O)[C@@H]1[C@@H](N(Cc2cc3ccccc3o2)C(=O)Cc2ccc(F)cc2)c2cc(OCCCO)ccc2N1C(=O)c1ccc(-c2ccccc2)cc1 (some centres not stated),-0.618 (inactive),-0.666,-0.0101,-1.04 (inactive),0.0934 (inactive),0.192 (inactive)
C=C(CCCC)/C(=C/C[C@H](OC(=O)c1ccncc1)c1cccc(OCCO)c1)c1cc(C(=O)OC)ccc1OC,2.08 (inactive),0.305,-3.26,-4.52 (inactive),-0.433 (inactive),-0.355 (inactive)
NC(=O)NCC#Cc1ccc2c(c1)[C@]1(C(=O)N2)[C@H](C(=O)N2CCCCCCC2)[C@H]2C(=O)O[C@H](c3ccccc3)[C@H](c3ccccc3)N2[C@@H]1c1ccccc1OCCO,4.02 (inactive),0.486,-1.83,4.43 (inactive),0.323 (inactive),0.671 (inactive)
CC(c1ccccc1)C(O)C1C=CC2C(=O)N(C)C(=O)C2N1N(c1ccccc1)c1ccccc1 (configuration not stated),0.0311 (inactive),-0.62,-0.141,-4.26 (inactive),0.75 (inactive),-0.173 (inactive)

Structure (SMILES),composite z-score [1],composite z-score (XIP peptide (Xip251-270)),z-score [2],z-score [3],z-score [4],z-score [5]
CC(C)[Si]1(C(C)C)OCc2cc(C3CC3)nc(-c3ccccc3)c21,0.119 (inactive),0.939,-1.16,-0.631 (inactive),-0.37 (inactive),-0.0248 (inactive)
CC1CC/C=C\[C@H]2OC34C=CCN(Cn5nnc6ccccc65)C(=O)[C@H]3N(C(C)CO)C(=O)[C@@H]4C2C(=O)O1 (some centres not stated),0.205 (inactive),0.0783,0.189,-4.29 (inactive),-0.087 (inactive),-0.361 (inactive)
COC(=O)Cn1c(C(=O)N2CCCC2)cc2c1C[C@H]1CN(C(=O)c3ccccc3)[C@@](Cc3ccccc3)(C(=O)OC)[C@@H]21,0.564 (inactive),0.535,-0.252,-4.99 (inactive),-1.29 (inactive),-0.687 (inactive)
Cc1ccc(N2C(=O)c3ccccc3[C@@H](C(=O)NCc3ccccc3)[C@@H]2c2ccc(CO)cc2)nc1,-0.337 (inactive),-0.98,-0.432,-0.681 (inactive),-0.639 (inactive),-0.627 (inactive)
NC(=O)NCC#Cc1ccc2c(c1)[C@]1(C(=O)N2)[C@H](c2ccccc2OCCO)N2[C@H](c3ccccc3)[C@H](c3ccccc3)OC(=O)[C@H]2[C@@H]1C(=O)N1CCN(c2ncccn2)CC1,0.233 (inactive),0.763,-2.34,0.487 (inactive),0.553 (inactive),1.5 (inactive)
CN1C(=O)C2C=CC(C(O)C3CC=CCC3)N(Nc3ccccc3)C2C1=O (configuration not stated),0.769 (inactive),0.795,0.235,-3.96 (inactive),0.202 (inactive),0.25 (inactive)
CC(C)=C1C(=O)C(c2ccccc2)=C2CN3C(=O)N(CCc4ccccc4)C(=O)[C@]3(Cc3ccccc3)[C@H]21,-0.315 (inactive),-0.78,-0.774,-0.972 (inactive),0.844 (inactive),0.84 (inactive)
[N-]=[N+]=NCc1ccccc1[C@H]1OC(c2ccc(OCCCO)cc2)=N[C@@]1(Cc1ccccc1N=[N+]=[N-])C(=O)NCc1ccccc1,0.0116 (inactive),0.649,-2.49,-1.23 (inactive),-0.0872 (inactive),-0.747 (inactive)
O=C1c2ccccc2[C@](Cc2ccccc2I)(C(=O)O)[C@H](c2ccc(CO)cc2)N1C1CCCCC1,1.87 (inactive),0.734,-1.49,-2.96 (inactive),-0.225 (inactive),-0.395 (inactive)
C[C@]1(C(=O)NCc2ccccc2)c2ccccc2C(=O)N(Cc2cc(C(F)(F)F)cc(C(F)(F)F)c2)[C@H]1c1ccc(CO)cc1,1.03 (inactive),-0.105,-1.61,-1.78 (inactive),-1.45 (inactive),-2.06 (inactive)
CCCC=C(CCC)[C@@H](NC(=O)c1ccccc1)c1ccccc1,-1.3 (inactive),-0.905,-0.639,-0.832 (inactive),-0.442 (inactive),-0.784 (inactive)
C=CCNC(=O)[C@H]1[C@@H]2C(=O)O[C@@H](c3ccccc3)[C@@H](c3ccccc3)N2[C@@H](c2ccccc2OCCO)[C@]12C(=O)N(C(=O)OCCOC)c1ccc(C#CCNC(N)=O)cc12,0.854 (inactive),0.822,-1.87,-1.33 (inactive),-0.267 (inactive),-0.261 (inactive)
O=C1C[C@@](C(=O)NCCN2CCOCC2)(c2ccc([N+](=O)[O-])cc2)[C@@H](c2ccc(CO)cc2)N1C1CCCCC1,1.01 (inactive),0.818,-1.6,-4.21 (inactive),-0.0132 (inactive),0.434 (inactive)
COCCOC(=O)N1C(=O)[C@@]2(c3cc(C#CCNC(N)=O)ccc31)[C@H](c1ccccc1OCCO)N1[C@H](c3ccccc3)[C@H](c3ccccc3)OC(=O)[C@H]1[C@@H]2C(=O)NC[C@H](O)c1ccccc1,0.88 (inactive),0.8,-1.84,-3.26 (inactive),0.0689 (inactive),-0.158 (inactive)
C#CCNC(/C=C/c1ccccc1)CO (configuration not stated),-0.447 (inactive),0.0391,-0.414,-1.21 (inactive),0.0357 (inactive),0.237 (inactive)
CCCC=C(CCC)[C@@H](NS(=O)(=O)c1ccc(-c2ccccc2)cc1)c1ccc(C(=O)OC)cc1,0.046 (inactive),-0.203,-1.37,-1.02 (inactive),-0.361 (inactive),-0.761 (inactive)
COCCOC(=O)N1C(=O)[C@@]2(c3cc(C#CCC(C(=O)OC)C(=O)OC)ccc31)[C@H](C(=O)N1CCN(c3ncccn3)CC1)[C@H]1C(=O)O[C@H](c3ccccc3)[C@H](c3ccccc3)N1[C@@H]2c1ccc(O)cc1,1.36 (inactive),0.843,-2.08,-0.323 (inactive),-0.447 (inactive),-0.685 (inactive)
C=CCC(OC(C)=O)[C@@H]1[C@@H](N(Cc2ccc(-c3cccc(C(F)(F)F)c3)o2)C(=O)Cc2ccc(F)cc2)c2cc(OCCCO)ccc2N1C(=O)c1ccc(-c2ccccc2)cc1 (some centres not stated),-0.403 (inactive),-0.829,-0.294,-1.2 (inactive),0.634 (inactive),-0.385 (inactive)
Cc1ccc(S[C@]2(C(=O)NCCCN(C)C)CC(=O)N(Cc3ccccc3)[C@@H]2c2ccc(CO)cc2I)cc1,0.066 (inactive),0.119,0.0943,-2.06 (inactive),0.379 (inactive),0.637 (inactive)
O=C1O[C@H](c2ccccc2)[C@H](c2ccccc2)N2[C@H]1[C@@H](C(=O)NC[C@H](O)c1ccccc1)[C@]1(C(=O)Nc3ccc(C#CC4(O)CCCCCC4)cc31)[C@H]2c1ccc(OCCO)cc1,-0.342 (inactive),0.799,-1.45,0.199 (inactive),-0.309 (inactive),-0.412 (inactive)
O=C1OCC=C[C@H]2OC34C=CCN(Cc5ccccc5)C(=O)[C@H]3N(CCCCCO)C(=O)[C@@H]4[C@@H]12 (some centres not stated),0.211 (inactive),-0.85,-1.99,-3.21 (inactive),0.729 (inactive),0.0912 (inactive)
